Experimental data reported in PubChem BioAssay (NCATS).
Results filed as inconclusive are left out. Where a call stands in place of a potency, no number is given. Activity calls are given as the source filed them. The call rests on the fitted dose curve; in most records, active means well fitted curve in the direction sought with a large enough effect; inconclusive means small, poorly fitted or top-dose-only effect, or another doubt; inactive means no such curve, though single readings can be large; an effect the other way counts as inactive or inconclusive.

Assays:
[1] = HEK-293 Cancer Cell Toxicity qHTS against the NCATS CANVASS Library (AID 1347355); further: nearly all actives have a fitted effect of over 65% in size; further: potency means the concentration at half of the fitted maximal effect; on outcome: series mostly up to about 46 µM
In short: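 Luminescent ATP read-out (CellTiter-Glo, 15min at room temperature) measures survival after cells face an 11-point compound series for 72 hours at 37 degrees C/5% CO2.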

[2] = HPAF-II 24hr Apoptosis Induction qHTS against the NCATS CANVASS Library (AID 1347356)
In short: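 Luminescent caspase-3/7 signal (DEVD substrate, Caspase-Glo) served as read-out, taken 15 min after reagent addition to HPAF-II cells exposed 24 h to compounds.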

[3] = HEK293 18hr Apoptosis Induction qHTS against the NCATS CANVASS Library (AID 1347357); further: potency means the concentration at half of the fitted maximal effect
In short: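 HEK293 cells (500 per well, DMEM with 10% FBS) were treated with natural products, incubated 18 hours at 37 degrees C, then caspase-3/7 activity was read by Caspase-Glo luminescence after 15 min at room temperature.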

[4] = HPAF-II 12hr Apoptosis Induction qHTS against the NCATS CANVASS Library (AID 1347358)
In short: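 500 HPAF-II cells/well; cmpds 11-pt; 12 hr, 37 degrees C/5% CO2; Caspase-Glo 3/7 added, 15 min RT dark; luminescence read. Doxorubicin titration as control.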

[5] = HEK293 24hr Apoptosis Induction qHTS against the NCATS CANVASS Library (AID 1347359); further: potency means the concentration at half of the fitted maximal effect
In short: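 HEK293 cells (500/well, DMEM + 10% FBS) were exposed to compounds in an 11-point series for 24 hours at 37 degrees C, then caspase-3/7 activity was read by Caspase-Glo DEVD luciferase luminescence after 15 min.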

[6] = HPAF-II 18hr Apoptosis Induction qHTS against the NCATS CANVASS Library (AID 1347360)
In short: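 HPAF-II cells (500/well, DMEM + 10% FBS) were exposed to compounds for 18 hours at 37 degrees C. Caspase-3/7 activity was then read by Caspase-Glo 3/7 luminescence after 15 min at room temperature.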

[7] = system: NAD(P)H diaphorase (Clostridium kluyveri); assay: Diaphorse counterscreen qHTS: Assay Interference Panel against the NCATS CANVASS Library (AID 1347362)
In short: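 Clostridium kluyveri diaphorase in PBS with 0.01% Tween-20 was preincubated 15 min at room temperature in the dark with compounds (11-point series). Resorufin fluorescence (ex 525/20, em 598/25) was read 5 min after adding resazurin/NADH.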

[8] = qHTS for ATAD5 Agonist screened against the NCATS CANVASS Library (AID 1347367);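 further: luciferase reporter driven by ATAD5 which rises upon DNA damage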
In short: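 HEK293T cells stably carrying an ATAD5-controlled luciferase reporter (2000 cells/well) attached for 5 hr, then received compounds in an 11-point series for 16hr at 37C. Luminescence was read after a 30 min room-temperature reagent step.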

[9] = MCF7 Cancer Cell Toxicity qHTS against the NCATS CANVASS Library (AID 1347369); further: potency means the concentration at half of the fitted maximal effect
In short: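 MCF7, 500 cells/well; cpds 11-pt qHTS; 72 hr, 37C/5% CO2; CellTiterGlo ATP luminescence.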

[10] = qHTS for ATAD5 Antagonist screened against the NCATS CANVASS Library (AID 1347370); further: nearly all actives have a fitted effect of over 65% in size; further: potency means the concentration at half of the fitted maximal effect
In short: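 HEK293T cells with stably integrated ATAD5-luciferase reporter, 2000/well, 5 h attachment; compounds plus 10 µM 5-fluorouridine, 16 h at 37 °C. Luciferase luminescence read, with CellTiter-Fluor viability read first.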

[11] = J3T Cancer Cell Toxicity qHTS against the NCATS CANVASS Library (AID 1347371); further: potency means the concentration at half of the fitted maximal effect
In short: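 Cells plated at 500 per well, compounds pin-transferred, plates incubated 72 hr at 37C, then CellTiterGlo added and luminescence read to measure ATP content.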

[12] = qHTS for Hypoxia signaling pathway (HIF-1) agonists against the NCATS CANVASS Library (AID 1347375)
In short: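 ME-180 HRE-bla reporter cells; 2,000/well, 0.5% dialyzed FBS; cpd added after 5 h, 17 h 37C/5% CO2; CCF4-AM 2 h RT; FRET 460/530 nm; CellTiter-Glo viability same wells, 30 min.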

[13] = qHTS for H2AX Agonists against the NCATS CANVASS Library (AID 1347378)
In short: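 CHO-K1 cells were plated overnight at 37C, then exposed to compounds (concentration series, 0.76% DMSO final) for 3 hr at 37C. Lysates received Eu-cryptate anti-pH2AX (S139) and d2 anti-H2AX antibodies; after 24 hr at room temperature, TR-FRET 665/620 nm ratio was read.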

[14] = qHTS for Inflammasome Signaling Inhibitors: IL-1-beta AlphaLISA screen against the NCATS CANVASS Library (AID 1347379);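 further: human THP-1 cells primed with LPS then triggered with ATP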
In short: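 THP-1 cells pretreated 1 hr with compound (up to 57.5 uM final), then stimulated with LPS (250 ng/mL final) and ATP (1.25 mM final). Secreted IL-1B measured by AlphaLISA after 16 hr; glyburide as positive control.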

[15] = qHTS for Activators of p53 Stress Response Pathway screened against the NCATS CANVASS Library (AID 1347388)
In short: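 p53RE-bla HCT-116 cells (4000/well) were plated 5 h at 37C, exposed to compounds for 16 h at 37C over an 11-point concentration series, then loaded with CCF4 for 2 h at room temperature; 460/530 nm emission ratio read.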

[16] = qHTS for activators of dead-cell proteases activity screened against the NCATS CANVASS Library (AID 1347392);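 further: luminescence from protease leaking out of membrane-damaged cells cleaving impermeant substrate; rising signal means more cytotoxicity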
In short: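 HepG2 cells (2000/well) attached 18 h at 37C, then exposed 5 h to compounds (11-point qHTS). Dead-cell protease activity read as luminescence from cell-impermeant AAF-aminoluciferin substrate after 15 min at room temperature.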

[17] = qHTS for inhibitors of Wild type Zika virus screened against the NCATS CANVASS Library (AID 1347396);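 further: ATP luminescence of surviving cells so rescue from viral cell killing; series mostly up to about 46 µM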
In short: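 Protection against wild-type Zika cytopathic effect is measured in African green monkey Vero 766 cells exposed to an 11-point compound series. Surviving cells are quantified by CellTiter Glo luminescence after 72 h.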

[18] = SDT Cancer Cell Toxicity qHTS against the NCATS CANVASS Library (AID 1347365); further: nearly all actives have a fitted effect of over 60% in size; further: potency means the concentration at half of the fitted maximal effect
In short: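 qHTS, SDT dog glioma line, 500 cells/well; cpds 11 pts; 72 hr, 37C, 5% CO2; CellTiterGlo ATP luminescence.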

[19] = molecular target: Nuclear receptor subfamily 1 group I member 3 (Homo sapiens) (UniProt Q14994); assay: qHTS for Constitutive Androstane Receptor (CAR) Agonist screened against the NCATS CANVASS Library (AID 1347373);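 further: every well also contained 1.5 µM PK11195 alongside the test compound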
Chain of Nuclear receptor subfamily 1 group I member 3 (Homo sapiens) (Q14994 whole entry, looked up): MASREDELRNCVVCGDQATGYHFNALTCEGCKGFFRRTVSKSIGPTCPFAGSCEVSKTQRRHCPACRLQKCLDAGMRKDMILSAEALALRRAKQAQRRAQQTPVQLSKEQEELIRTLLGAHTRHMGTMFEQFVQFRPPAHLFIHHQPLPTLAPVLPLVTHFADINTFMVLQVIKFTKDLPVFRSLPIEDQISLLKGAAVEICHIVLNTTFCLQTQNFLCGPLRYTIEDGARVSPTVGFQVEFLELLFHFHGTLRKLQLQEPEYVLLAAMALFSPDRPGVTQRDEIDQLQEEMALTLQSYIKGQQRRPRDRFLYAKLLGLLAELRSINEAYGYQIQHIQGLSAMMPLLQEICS
In short: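 HepG2-hCAR-CYP2B6 cells, 2500/well, attached 4hr; cpd + PK11195 1.5uM final; 24hr 37C 5% CO2. CellTiter-Fluor viability read, then ONE-Glo luminescence for CAR activation.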

[20] = qHTS assay for small molecule disruptors of mitochondrial membrane potential screened against the NCATS CANVASS Library (AID 1347389); further: nearly all actives have a fitted effect of over 60% in size; further: potency means the concentration at half of the fitted maximal effect
In short: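 HepG2, 2,000 cells/well, attached overnight; compound 1 hr, 37C, 5% CO2; Mito-MPS dye 30 min, 37C; fluorescence 535 nm (monomer) and 590 nm (aggregate); decreased 590/535 ratio = depolarization.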

Row | SMILES | Potency [1] | outcome [2] | Potency [3] | Potency [4] | Potency [5] | Potency [6] | Potency [7] | Potency [8] | Potency [9] | Potency [10] | Potency [11] | outcome [12] | Potency [13] | Potency [14] | Potency [15] | Potency [16] | outcome [17] | Potency [18] | Potency [19] | Potency [20]
1 | COC(=O)c1cccc2oc(-c3cccc4oc(-c5c(C)cccc5O)nc34)nc12 | inactive | inactive | inactive | inactive | inactive | inactive | inactive | inactive | inactive | 8310 nM (active) | inactive | inactive | inactive | inactive | inactive | inactive | inactive | – | – | –
2 | C/C=C(/CO)C(=O)O[C@@H]1[C@H](O)[C@@H](C(=O)OC)O[C@@H]2C[C@H]3OC(n4cnc5c(N)ncnc54)[C@H](OC)[C@H]3O[C@@]12O (some centres undefined) | inactive | inactive | inactive | inactive | inactive | inactive | inactive | inactive | inactive | inactive | inactive | inactive | inactive | inactive | inactive | inactive | inactive | inactive | inactive | inactive
3 | CC(C)=CCC[C@]1(C)[C@H]2CC(=O)[C@@]3(CO3)[C@@H]1C2 | inactive | inactive | inactive | inactive | inactive | inactive | inactive | inactive | inactive | inactive | inactive | inactive | inactive | inactive | inactive | inactive | inactive | inactive | inactive | inactive
4 | C[C@@]12CCC[C@@](C)(C(=O)OP(=O)(O)OC[C@H]3O[C@@H](n4cnc5c(N)ncnc54)[C@H](O)[C@@H]3O)[C@H]1C[C@@H](O)[C@@]13C[C@@H](CC[C@@H]21)[C@](C)(O)C3 | inactive | inactive | inactive | inactive | inactive | inactive | inactive | inactive | inactive | inactive | 16600 nM (active) | inactive | – | inactive | inactive | inactive | inactive | – | inactive | inactive
5 | C=C[C@@]1(C)CC[C@@H]([C@H](C)C(C)=O)O1 | inactive | inactive | inactive | inactive | inactive | inactive | inactive | inactive | inactive | inactive | inactive | inactive | inactive | inactive | inactive | inactive | inactive | inactive | inactive | inactive
6 | COC(=O)[C@@]12Oc3cccc(O)c3C(O)=C1C(=O)C[C@H](C)[C@H]2O | inactive | inactive | inactive | inactive | inactive | inactive | inactive | inactive | inactive | inactive | inactive | inactive | inactive | inactive | inactive | inactive | inactive | inactive | inactive | inactive
7 | CC1(C)CC[C@]2(CO)CC[C@]3(C)C(=CCC4[C@@]5(C)CC[C@H](O)C(C)(C)C5CC[C@]43C)C2C1 (some centres undefined) | inactive | inactive | inactive | inactive | inactive | inactive | inactive | inactive | inactive | inactive | inactive | inactive | inactive | inactive | inactive | inactive | inactive | inactive | inactive | inactive
8 | C/C=C/[C@H]1[C@H]2C(=O)c3c(O)c(C)c(O)c(C)c3[C@]1(C(=O)O)C(=O)C=C2C | inactive | inactive | inactive | inactive | inactive | inactive | inactive | inactive | inactive | inactive | inactive | inactive | inactive | inactive | inactive | inactive | inactive | inactive | inactive | inactive
9 | C[C@@]12CCC[C@@](C)(C(=O)O)[C@H]1CC[C@@]13C[C@@H](CC[C@H]12)[C@](C)(O)C3 | inactive | inactive | inactive | inactive | inactive | inactive | inactive | inactive | inactive | inactive | inactive | inactive | inactive | inactive | inactive | inactive | inactive | inactive | inactive | inactive
10 | [C-]#[N+][C@@]12C(=O)[C@@H]3[C@@H](O[C@@]4(C(=O)N(C)c5cccc1c54)C3(C)C)C(=O)[C@@]2(C)C=C | inactive | inactive | inactive | inactive | inactive | inactive | inactive | inactive | inactive | inactive | inactive | inactive | inactive | inactive | inactive | inactive | – | inactive | inactive | –
11 | C=C(C)C(=O)O[C@H]1C[C@@]2(C)OC(=CC2=O)/C(C)=C\[C@H]2OC(=O)C(=C)[C@H]12 | 1050 nM (active) | inactive | 2960 nM (active) | inactive | 2960 nM (active) | inactive | inactive | inactive | 4160 nM (active) | 2950 nM (active) | 1660 nM (active) | – | – | 1370 nM (active) | inactive | – | – | 1660 nM (active) | inactive | 18600 nM (active)
